Results as given in PubChem BioAssay (NCATS).
Results filed as inconclusive are left out. Active and inactive are the calls of the source. Calls come from the whole dose curve; as a rule, active = well fitted cell-killing curve with a large enough effect; inconclusive = small, poorly fitted or top-dose-only effect; inactive = flat fitted curve, though single readings scatter.

Assay: qHTS assay to identify small molecule inhibitors of chordoma cells - UCH-2 (AID 1259356)
Conditions: UCH-2 chordoma viability, CellTiter-Glo ATP luminescence, 48 h; series mostly up to 46.1 µM; activity change, negative = inhibition: at the top concentration
Text: NIH Chemical Genomics Center [NCGC]
Chordoma is a rare and slow growing tumor that can occur anywhere along the spine, from the base of the skull to the tailbone. Current treatment options for chordoma is surgery and radiation therapy for those who are not candidates for surgery. But chordomas tend to return in the same location or surrounding areas of the original tumor after surgery and/or radiation. Chemotherapy can slow down the progression of the tumor. As chordoma is slow growing, the general cytotoxic agents that kill fast growing cells are ineffective, and some patients have been reported to respond to molecularly targeted drugs.
NCATS Pharmaceutical Collection (NPC) containing approximately 3000 clinically approved and investigational drugs were used to screen at 15 concentrations in a chordoma cell lines, UCH-2, to identify small molecule compounds that can inhibit chordoma cell growth.
NCGC Assay Protocol Summary:
Human chordoma cell line UCH-2 was dispensed at 800 per well in 4uL of culture medium into white solid bottom 1536-well plates (Corning Life Sciences, Corning, NY) using a Multidrop Combi (Thermo Scientific, Waltham, MA) dispenser. The assay plates were incubated at 37 C and 5% CO2 for an overnight, and then 23nL of compounds dissolved in DMSO and positive control were transferred using a Pintool station (Wako, San Diego, CA). Compound treatment was followed by the addition of 1uL of the combination compounds (1uM Auranofin, 500nM each of Camptothecin, Doxorubicin, Rubitecan, and Topotecan) and assay medium to each well of the assay plates using Flying Reagent Dispenser (FRD, Aurora Discovery, San Diego, CA). The assay plates were incubated at 37 C and 5% CO2 for 48hr. Then 5uL of CellTiter-Glo reagent (Promega Corporation, Madison, WI) was added to each well of the assay plates using FRD. After 30min incubation at room temperature, the luminescence signal was quantified using a ViewLux plate reader (PerkinElmer, Shelton, CT).
% is set by controls: 0 for no effect and ±100 for the full control effect.

Row | Structure (SMILES) | activity change, negative = inhibition
1 | CN1CCN2c3ncccc3Cc3ccccc3C2C1 (stereo unspecified) | 2.79% (inactive)
2 | COc1ccnc(CS(=O)c2nc3ccc(OC(F)F)cc3[nH]2)c1OC (stereo unspecified) | 5.53% (inactive)
3 | COc1cc2c(cc1OC)CC(=O)N(CCCN(C)C[C@H]1Cc3cc(OC)c(OC)cc31)CC2 | 9.43% (inactive)
4 | Fc1ccc(C(c2ccc(F)cc2)N2CCN(CC=Cc3ccccc3)CC2)cc1 | -0.72% (inactive)
5 | N#CC(c1ccc(Cl)cc1)c1c(Cl)cc(-n2ncc(=O)[nH]c2=O)cc1Cl (stereo unspecified) | 7.74% (inactive)
6 | Clc1ccc(COC(Cn2ccnc2)c2ccc(Cl)cc2Cl)c(Cl)c1 (stereo unspecified) | 7.14% [at 20.6 µM] (inactive)
7 | CC[C@H](C)C(=O)O[C@H]1C[C@H](O)C=C2C=C[C@H](C)[C@H](CC[C@@H](O)C[C@@H](O)CC(=O)O)[C@H]21 | 13% (inactive)
8 | CS(=O)(=O)c1ccc(C2=C(c3ccccc3)C(=O)OC2)cc1 | 4.71% (inactive)
9 | CC(C)CN(C[C@@H](O)[C@H](Cc1ccccc1)NC(=O)O[C@H]1CO[C@H]2OCC[C@H]21)S(=O)(=O)c1ccc(N)cc1 | 7.79% (inactive)
10 | N#Cc1c(N(CC(=O)O)CC(=O)O)sc(C(=O)O)c1CC(=O)O | 17.7% (inactive)
11 | CN1CC(=O)N2C(Cc3c([nH]c4ccccc34)[C@H]2c2ccc3c(c2)OCO3)C1=O (stereo partly specified) | -0.865% (inactive)
12 | NS(=O)(=O)c1cc(Cl)c(Cl)c(S(N)(=O)=O)c1 | 3.92% [at 20.6 µM] (inactive)
13 | NCC1CCC(C(=O)O)CC1 (stereo unspecified) | 3.29% [at 20.6 µM] (inactive)
14 | COc1c(C)c2c(c(O)c1CC=C(C)CCC(=O)OCCN1CCOCC1)C(=O)OC2 | -1.04% (inactive)
15 | O=C(O)c1nc(=O)[nH]c(=O)[nH]1 | 2.31% (inactive)
16 | COc1ccc(-c2nc3ccc(C4=NNC(=O)CC4C)cc3[nH]2)cc1 (stereo unspecified) | -14.6% (inactive)
